SENP8 block-1: human SENP8 protease inhibitors, primary screen, biochemical, fluorescence, Nedd8 protein substrate, uHTS. 360,000 tested, 0.64% active. recombinant SENP8. inhibition, % at 20 µM. AID 602440, 2012. Sentrin-specific protease 8 (Homo sapiens), Q96LD8; in the data active means inhibition mostly above about 40%, no sharp cut-off; inactive means mostly below about 27%
C8 TRAIL sens: viability loss with TRAIL in NB7+C8 cells, primary screen, TRAIL sensitizer project, cell-based, ATPlite luminescence | inhibition (viability loss, TRAIL sensitization), % at 10 µM | 360,000 tested, 1% active | AID 624354, 2012;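 active means compounds causing at least 50% loss of cell viability in the single-dose screen, relative to plate controls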
SENP7 inh: SENP7 protease inhibitors, primary screen, biochemical, luminescence, uHTS; Sentrin-specific protease 7 (Homo sapiens), Q9BQF6; recombinant SENP7, Z-RLRGG-aminoluciferin luminescence, 40 min; inhibition, % at 5 µM; 330,000 tested, 1.5% active; AID 434973, 2010;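 active means inhibition above about 50% at the single test dose, limit read from the data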
PPC-1+TRAIL kill: compounds killing PPC-1 cancer cells with TRAIL present, primary screen, TRAIL potentiator project, ATPLite luminescence, uHTS. PPC-1 cells + TRAIL, ATPLite viability luminescence. cell killing (% activity), % at 4 µM or 5 µM. 220,000 tested, 0.41% active;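 active means cell killing above 50% in the first pass at 4 µM, then a duplicate retest at 5 µM averaging 50% or more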
SENP8 block-2: SENP8 protease inhibitors, primary screen, biochemical, luminescence; Sentrin-specific protease 8 (Homo sapiens), Q96LD8; purified SENP8, Z-RLRGG-aminoluciferin cleavage; inhibition, % at 10 µM; 330,000 tested, 1.2% active; AID 2540, 2010; in the data active means inhibition above about 50%
SENP6 inh: SENP6 protease inhibitors, primary screen, biochemical, luminescence, uHTS; AID 2599, 2010; inhibition, % at 10 µM; Recombinant SENP6 catalytic domain, aminoluciferin luminescence; 330,000 tested, 1.8% active; Sentrin-specific protease 6 (Homo sapiens), Q9GZR1;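 active means inhibition above about 50% at the single tested dose, limit read from the data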
Target sequence (Q9GZR1 628-1112 limits assumed): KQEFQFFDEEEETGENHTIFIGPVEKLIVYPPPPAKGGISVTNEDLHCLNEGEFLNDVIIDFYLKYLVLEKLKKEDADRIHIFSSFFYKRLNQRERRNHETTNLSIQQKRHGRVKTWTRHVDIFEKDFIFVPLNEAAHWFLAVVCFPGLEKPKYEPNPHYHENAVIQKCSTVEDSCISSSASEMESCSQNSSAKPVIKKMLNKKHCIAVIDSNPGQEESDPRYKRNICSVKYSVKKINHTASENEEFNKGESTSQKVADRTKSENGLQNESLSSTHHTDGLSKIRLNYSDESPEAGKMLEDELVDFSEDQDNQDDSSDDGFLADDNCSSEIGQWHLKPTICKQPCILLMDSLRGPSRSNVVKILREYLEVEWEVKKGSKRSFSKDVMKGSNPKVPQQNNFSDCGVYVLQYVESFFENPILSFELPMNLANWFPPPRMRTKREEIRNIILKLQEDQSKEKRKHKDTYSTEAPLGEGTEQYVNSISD
Numbers stand for hits; n = inactive; x = not tested or not shown. Rows were chosen to be rich in hits. Some 3% of all compounds tested hit in one or more screens of this group.

SMILES	SENP8 block-1	C8 TRAIL sens	SENP7 inh	PPC-1+TRAIL kill	SENP8 block-2	SENP6 inh
Cc1cc(=O)n2[nH]c(=O)c(N=Nc3ccccc3)c2[nH]1	n	n	n	n	n	n
CC(C)c1ccc(/C=C2\SC(=S)N(CCC(=O)N3CCCCC3CCO)C2=O)cc1 (stereo not given)	n	60.3	n	x	n	n
C/C(=N/Nc1ccc(C(=O)O)cc1)c1ccc(O)c(O)c1O	46.9	n	n	n	n	n
COC1=CC(=O)OC(c2cccc(C(F)(F)F)c2)C1 (stereo not given)	n	n	x	x	x	x
CCc1ccc(C(=O)CCC(=O)Nc2cccc(S(=O)(=O)N3CCCCC3)c2)cc1	n	n	n	x	n	n
Cc1cc(NC(=O)CCN2C(=O)c3ccccc3C2=O)no1	n	n	n	n	n	n
COc1cccc(NC(=S)Nc2cccc3ccccc23)c1	n	n	n	x	87.9	88.8
CC1(C)C=C(c2ccc(C=O)s2)CC(C)(C)N1C=O	n	n	n	62.3	n	n
O=C(Nc1nc(-c2ccccn2)cs1)c1ccc2c(c1)OCCO2	n	51	n	n	n	n
CC(=O)n1cc(N(C(=O)CCl)c2ccc(Cl)cc2)c2ccccc21	n	93.9	n	n	n	n
O=c1[nH]c(Nc2nc3ccccc3o2)nc2c1CCCC2	n	54.8	n	n	n	n
Cc1ccc(C(=O)Nc2nc3ccccc3c(=O)s2)cc1	n	61.0	n	n	n	n
O=S(=O)(Nc1ccc(N=Nc2ccc(O)c3ccccc23)cc1)c1ccccc1	n	n	n	n	n	n
O=C(CCN1C(=O)NC2(CCCC2)C1=O)Nc1ccc(-c2nc3ccccc3s2)cc1	n	56	n	x	n	n
CN(C)CCN1CCN(C2CN(Cc3cn(Cc4ccc(F)cc4)nn3)S(=O)(=O)C2)CC1 (stereo not given)	n	n	x	x	x	x
O=c1[nH]c2cc([N+](=O)[O-])ccc2c2cc(Br)ccc12	n	n	x	x	x	x
COC(=O)c1ccc(OC)c(Cn2c(=O)n(C)c(=O)c3ccccc32)c1	n	n	n	x	n	n
CCCc1cc(C(=O)Nc2cccc(Cl)c2C)no1	n	n	n	x	n	n
Fc1ccc2cc(-c3cccnc3)ncc2c1	n	n	n	x	n	n
CCCCCC/C=N/Nc1nnc(Cc2ccc(OC)c(OC)c2)c(=O)[nH]1	n	n	n	x	n	n
CC(=O)NC1=C(NC2CCS(=O)(=O)C2)C(=O)c2ccccc2C1=O (stereo not given)	45.8	n	n	n	n	n
CCC(C)(C(=O)Nc1ccccc1C)N(C(=O)CNC(C)=O)c1ccccc1C (stereo not given)	n	n	n	n	n	n
S=C(Nc1ccccc1)c1nc2ccccc2s1	n	n	67	n	n	n
CCCOc1ccc(C2C(C(=O)c3ccco3)=C(O)C(=O)N2CCCn2ccnc2)cc1OC (stereo not given)	n	n	x	x	x	x
NC1=NC(=Nc2ccc(Cl)cc2)c2ccccc21	n	n	n	n	n	n
SMILES	SENP8 block-1	C8 TRAIL sens	SENP7 inh	PPC-1+TRAIL kill	SENP8 block-2	SENP6 inh
O=C(Cn1ncc(Cl)c(Cl)c1=O)c1ccc(Cl)cc1	n	95	x	n	x	x
CN1/C(=C/c2cc[n+](C)c3ccccc23)C=Cc2ccccc21	58.0	n	x	x	x	x
O=C(c1ccc2c(c1)OCO2)N1CCC(Cc2ccccc2)CC1	n	n	n	n	n	n
CCOC(=O)c1cc(NC(=O)Nc2ccccc2Cl)c(C)nc1C	n	n	n	n	n	n
Oc1cc(-c2ccc(N3CCCCC3)nc2)cc2cccnc12	n	73.5	n	x	n	n
Cc1ccc(NC(=O)CSc2ccc(-c3ccc4c(c3)OCO4)nn2)cc1F	n	55.0	n	n	n	n
C/C(=N/NC(=O)c1cc2ccccc2cc1O)c1ccco1	n	55	n	x	52	74

Compound activity deposited in PubChem by Sanford-Burnham Center for Chemical Genomics.
